These results are taken from PubChem BioAssay (NCI).

About 83,000 compounds went through this panel and 20% of them were active in at least one assay; those are over-represented in the sample as a whole.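 Negative percent growth values reflect cell death: -40 means 40% of the cells present at the start died, and -100 means all died.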 A number with no mark means an inactive call. Active and inactive are the calls of the source. Rule for the calls: active = growth percent below 10; inactive = the rest.

Among the test systems are DU-145 prostate; K-562 leukemia; MALME-3M melanoma; MDA-MB-231 breast; RXF 393 renal; SF-268 CNS; SF-295 CNS; SF-539 CNS; UACC-257 melanoma; M14 melanoma; HCT-15 colon; HT29 colon; SNB-75 CNS; SNB-19 CNS; U251 CNS; PC-3 prostate; SK-MEL-5 melanoma; UACC-62 melanoma; LOX IMVI melanoma; SK-MEL-28 melanoma.
What all share (assay): NCI-60 one-dose screen, 48 h (100 = growth as untreated, 0 = no growth, -100 = all killed)
Common to all, as to settings: 10 µM unless noted

`COC(=O)c1nc(-c2ccccc2)oc1S(=O)(=O)Cc1ccccc1`: the growth in the assay on DU-145 prostate was 109%; with K-562 leukemia it was 2.87% (active); with MALME-3M melanoma, -78.7% (active); in the assay on MDA-MB-231 breast it was 85.2%; in the assay on RXF 393 renal, 96.8%; with SF-268 CNS it was 93.1%. Further, the growth is 103% in the assay with SF-295 CNS; 100% in the assay with SF-539 CNS; 85.1% in the assay with UACC-257 melanoma; 48% in the assay on M14 melanoma; 62.2% in the assay with HCT-15 colon; 49.4% in the assay with HT29 colon. Further, the growth in the assay on SNB-75 CNS is 84.8%; in the assay on SNB-19 CNS, 96.2%; in the assay with U251 CNS it was 94.2%; in the assay with PC-3 prostate it was 91.6%; in the assay on SK-MEL-5 melanoma, 93.4%; in the assay with UACC-62 melanoma, 91.1%. Further, the growth is 61.1% with LOX IMVI melanoma and 95.5% in the assay with SK-MEL-28 melanoma.
Turning to `N#CC1=C(N)Oc2c(c(=O)[nH]c3ccc(Cl)cc23)C12C(=O)c1ccccc1C2=O`, the growth was 106% in the assay with DU-145 prostate; 126% in the assay on K-562 leukemia; 95% in the assay with MALME-3M melanoma; 90.3% in the assay with MDA-MB-231 breast; 101% in the assay on RXF 393 renal; 92% in the assay with SF-268 CNS. The growth with SF-295 CNS was 104%; with SF-539 CNS, 92.3%; in the assay with UACC-257 melanoma, 101%; in the assay on M14 melanoma, 97.8%; in the assay with HCT-15 colon, 98.6%; with HT29 colon, 108%. The growth was 76.5% in the assay with SNB-75 CNS; 91.6% with SNB-19 CNS; 99.4% with U251 CNS; 91.6% in the assay with PC-3 prostate; 95.9% with SK-MEL-5 melanoma; 89.4% in the assay with UACC-62 melanoma. For the same compound, the growth in the assay with LOX IMVI melanoma was 99.6%; in the assay with SK-MEL-28 melanoma, 104%.
`CCN(CC)S(=O)(=O)c1ccc(S(=O)(=O)N2CCC[C@@H](C(=O)N3CCN(c4nc(C(C)C)no4)CC3)C2)cc1`: the growth in the assay with DU-145 prostate is 62.6%; with K-562 leukemia, 30.9%; with MALME-3M melanoma it was 85.3%; in the assay with MDA-MB-231 breast, 81.3%; in the assay on RXF 393 renal, 64.5%; with SF-268 CNS, 69%. The growth with SF-295 CNS was 52.8%; in the assay with SF-539 CNS, 74.3%; in the assay with UACC-257 melanoma it was 45.1%; in the assay on M14 melanoma, 78.8%; with HCT-15 colon it was 92.2%; in the assay on HT29 colon, 87.8%. The growth was 56.4% in the assay on SNB-75 CNS; 64.2% in the assay with SNB-19 CNS; 85.3% in the assay on U251 CNS; 76.2% in the assay on PC-3 prostate; 17.2% with SK-MEL-5 melanoma; 59.7% in the assay with UACC-62 melanoma. In addition, the results for the growth in the assay on LOX IMVI melanoma and with SK-MEL-28 melanoma were 54% and 91%, respectively.
On to `CN(C)CCNC(=O)c1ccc(-c2nc3ccc4[nH]ncc4c3c3c2C2CCC3C2)cc1` (stereo not given), for which the growth in the assay on DU-145 prostate was 20.8%; in the assay with K-562 leukemia, 20.7%; in the assay with MALME-3M melanoma it was 28.1%; in the assay with MDA-MB-231 breast it was 2.4% (active); in the assay on RXF 393 renal, -30.9% (active); in the assay on SF-268 CNS, 16.8%. The growth was 40.9% in the assay with SF-295 CNS; 18.5% in the assay on SF-539 CNS; 58.7% with UACC-257 melanoma; 31.3% in the assay on M14 melanoma; 41.8% with HCT-15 colon; 34.4% with HT29 colon. Further, the growth in the assay on SNB-75 CNS is -12.4% (active); in the assay with SNB-19 CNS, 60.9%; in the assay with U251 CNS it was 44.8%; in the assay with PC-3 prostate, 19.9%; with SK-MEL-5 melanoma, 16.4%; in the assay with UACC-62 melanoma, 31.3%. For the same compound, the figures for the growth with LOX IMVI melanoma and with SK-MEL-28 melanoma were 26.2% and 46.6%, respectively.
Take `COc1cccc(CNc2ccc3ncnc(Nc4ccc(F)c(Cl)c4)c3c2)c1`: the growth with DU-145 prostate is 54.3%; with K-562 leukemia, 48.3%; in the assay with MALME-3M melanoma, 58.1%; in the assay with MDA-MB-231 breast it was 68.2%; in the assay with RXF 393 renal it was 65.9%; with SF-268 CNS, 65.6%. Further, the growth in the assay on SF-295 CNS is 79.4%; in the assay with SF-539 CNS it was 93.8%; with UACC-257 melanoma, 49.2%; in the assay on M14 melanoma it was 72.9%; with HCT-15 colon it was 53.2%; in the assay on HT29 colon, 88.3%. In addition, the growth is 79.3% with SNB-75 CNS; 69% in the assay with SNB-19 CNS; 71.4% in the assay with U251 CNS; 52.7% in the assay on PC-3 prostate; 89.5% in the assay on SK-MEL-5 melanoma; 81.1% in the assay on UACC-62 melanoma. Moreover, the growth with LOX IMVI melanoma was 69.8%; in the assay with SK-MEL-28 melanoma it was 107%.
Turning to `CC(O)(c1ccccc1)C(c1ccccc1)C1CCCCN1` (stereo not given), the growth was 103% in the assay on DU-145 prostate; 95.6% in the assay on K-562 leukemia; 97.5% in the assay on MALME-3M melanoma; 93.9% in the assay with MDA-MB-231 breast; 106% in the assay on RXF 393 renal; 99.6% in the assay on SF-268 CNS. Moreover, the growth with SF-295 CNS is 99.8%; with SF-539 CNS, 96.5%; in the assay with UACC-257 melanoma, 96.2%; with M14 melanoma, 92.3%; with HCT-15 colon it was 96.6%; in the assay with HT29 colon it was 99.3%. The growth in the assay with SNB-75 CNS is 100%; in the assay with SNB-19 CNS it was 99.5%; with U251 CNS it was 100%; in the assay on PC-3 prostate it was 105%; with SK-MEL-5 melanoma it was 103%; in the assay on UACC-62 melanoma it was 95.8%. For the same compound, the growth in the assay on LOX IMVI melanoma was 96.8%; in the assay on SK-MEL-28 melanoma, 109%.
Take `COc1cc2c(c(OC)c1OC)CCC(c1cccc(NC(=O)c3ccc(Br)cc3)c1)O2` (stereo not given): the growth was 87.9% in the assay on DU-145 prostate; 49.7% in the assay with K-562 leukemia; 80.4% with MALME-3M melanoma; 82.6% in the assay on MDA-MB-231 breast; 89% in the assay on RXF 393 renal; 78.6% with SF-268 CNS. Also, the growth was 66.9% in the assay with SF-295 CNS; 97.3% in the assay on SF-539 CNS; 69.6% in the assay with UACC-257 melanoma; 81.3% with M14 melanoma; 85.2% with HCT-15 colon; 77.4% with HT29 colon. Further, the growth with SNB-75 CNS was 86%; with SNB-19 CNS it was 86%; with U251 CNS, 90%; in the assay on PC-3 prostate it was 60.5%; in the assay on SK-MEL-5 melanoma, 71.4%; with UACC-62 melanoma, 60.6%. For the same compound, the values for the growth with LOX IMVI melanoma and with SK-MEL-28 melanoma were 90.4% and 89.7%, respectively.
